Measurements from PubChem BioAssay (NCI).
This is part of a sample that, as a whole, favours compounds with a hit. Of some 79,000 tested, about 15% had one in any assay. Active and inactive are the calls of the source. Rule as the data show it: active = growth inhibition above about 70%; inactive = the rest. Residues, ends and D or L forms follow the SMILES beside them. *: point of attachment. Fmoc = O=C(OCC1c2ccccc2-c2ccccc21)*; Boc = CC(C)(C)OC(=O)*

Experiments:
[1] = NCI Yeast Anticancer Drug Screen. Data for the rad52 strain (AID 147);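 also: 0% = growth of vehicle-treated control cultures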; settings: S. cerevisiae rad52 mutant growth inhibition, hits give high values
Procedure, shortened: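 The repair-mutant yeast strain was incubated with compounds, then growth was read and inhibition derived relative to vehicle.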

[2] = NCI Yeast Anticancer Drug Screen. Data for the wt1 strain (AID 149);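 also: 0% = growth of vehicle-treated wt1 cultures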; settings: S. cerevisiae wt1 strain (SPY 50644) growth inhibition, hits give high values
Procedure, shortened: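 wt1 yeast, compound-treated; % growth inhibition vs vehicle control.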

[3] = NCI Yeast Anticancer Drug Screen. Data for the rad50EPP+ strain (AID 151);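 also: 0% = growth of vehicle-treated control cultures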; settings: S. cerevisiae rad50 mutant strain, hits give high values
Procedure, shortened: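 Vehicle-normalised growth inhibition; rad50EPP+ yeast strain, altered in DNA damage repair, compound-treated.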

[4] = NCI Yeast Anticancer Drug Screen. Data for the mgt1 strain (AID 153); settings: S. cerevisiae mgt1 mutant growth inhibition, hits give high values
Procedure, shortened: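 Vehicle-normalized growth inhibition is determined in mgt1 yeast, a strain selected for a defined alteration in DNA repair or cell cycle control.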

[5] = NCI Yeast Anticancer Drug Screen. Data for the rad50 strain (AID 155);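 also: 0% = growth of vehicle-only cultures of the same strain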; settings: S. cerevisiae rad50 strain growth inhibition, hits give high values
Procedure, shortened: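 Genetically altered yeast (DNA repair pathway); compound treatment; growth inhibition vs vehicle ctrl.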

[6] = NCI Yeast Anticancer Drug Screen. Data for the rad14 strain (AID 159);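 also: 0% = growth of vehicle-treated control cultures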; settings: S. cerevisiae rad14 strain growth inhibition, hits give high values
Procedure, shortened: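 Test compounds were applied to a repair-deficient yeast strain. Its growth was then compared with that of cultures given vehicle alone, and inhibition was expressed relative to those controls.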

[7] = NCI Yeast Anticancer Drug Screen. Data for the sgs1 mgt1 strain (AID 161);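 also: 0% = growth of cultures given vehicle only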; settings: S. cerevisiae sgs1 mgt1 strain, hits give high values
Procedure, shortened: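 Yeast cells carrying a defined DNA-repair defect were exposed to test compounds. Growth inhibition was measured relative to vehicle-treated controls.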

[8] = NCI Yeast Anticancer Drug Screen. Data for the CLN2oe strain (AID 163);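 also: 0% = growth of vehicle-only control cultures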; settings: S. cerevisiae CLN2oe strain, hits give high values
Procedure, shortened: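 Compounds are applied to yeast harbouring a defined cell-cycle control change; reduced growth compared with vehicle-treated controls gives the value.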

[9] = NCI Yeast Anticancer Drug Screen. Data for the cln2 rad14 strain (AID 165);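 also: 0% = growth equal to vehicle treated cultures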; settings: S. cerevisiae cln2 rad14 strain, hits give high values
Procedure, shortened: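 Readout is yeast growth inhibition versus vehicle-treated controls, using a strain with cln2 and rad14 alterations exposed to compound.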

[10] = NCI Yeast Anticancer Drug Screen. Data for the bub3 strain (AID 167); settings: S. cerevisiae bub3 mutant strain, hits give high values
Procedure, shortened: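 Yeast carrying a defined mutation is treated with each compound, and growth is compared with that of vehicle-exposed cells to give inhibition.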

[11] = NCI Yeast Anticancer Drug Screen. Data for the wt2 strain (AID 169);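 also: 0% = growth of vehicle-treated yeast cultures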; settings: S. cerevisiae wt2 strain growth inhibition, hits give high values
Procedure, shortened: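 Against vehicle-treated controls, the growth of yeast exposed to each compound was compared, and the inhibition was recorded.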

[12] = NCI Yeast Anticancer Drug Screen. Data for the mlh1 strain (AID 171);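 also: 0% = growth of vehicle-treated control cultures of the same strain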; settings: S. cerevisiae mlh1 strain growth inhibition, hits give high values
Procedure, shortened: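 Measured: yeast growth. Reference: vehicle-treated controls. Organism: strain with a defined alteration affecting DNA damage repair or cell cycle control, treated with compound.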

[13] = NCI Yeast Anticancer Drug Screen. Data for the sgs1 strain (AID 173);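 also: 0% = growth of vehicle-only control cultures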; settings: S. cerevisiae sgs1 mutant, hits give high values
Procedure, shortened: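 Each compound was added to cultures of the altered yeast strain. Growth was recorded, and inhibition was derived by comparison with vehicle controls.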

[14] = NCI Yeast Anticancer Drug Screen. Data for the mlh1 rad18 strain (AID 175); settings: S. cerevisiae mlh1 rad18 strain growth inhibition, hits give high values
Procedure, shortened: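 Genetically defined yeast (DNA repair-deficient) exposed to compounds; growth inhibition determined relative to vehicle.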

[15] = NCI Yeast Anticancer Drug Screen. Data for the rad18 strain (AID 177); settings: S. cerevisiae rad18 mutant growth inhibition, hits give high values
Procedure, shortened: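 Vehicle-treated cultures served as the baseline for scoring compound-induced growth inhibition in DNA-repair-mutant yeast.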

[16] = NCI Yeast Anticancer Drug Screen. Data for the mec2-1 strain (AID 157); settings: S. cerevisiae mec2-1 strain, hits give high values
Procedure, shortened: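 Mutant yeast (mec2-1) grown with compound; growth inhibition relative to vehicle control reported.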

[17] = at 5.0 µM (retest, dose inferred, filed as 0.5)
[18] = at 50.0 µM (retest, dose inferred, filed as 5.0)

Measured: growth inhibition

CC(C)(C)OC(=O)NCCCCC(NC(=O)C(Cc1c[nH]c2ccccc12)NC(=O)OCC1c2ccccc2-c2ccccc21)C(=O)O (stereo not drawn) (Fmoc-Trp-Lys(Boc)-OH; configuration not given here)
active: [4]; at 100.0 µM 75% | [6]; at 100.0 µM 70% | [9]; at 50.0 µM 82.8% | [12]; at 100.0 µM 70%
inactive: [1]; at 1.2 µM -3% | [1]; at 3.7 µM 0% | [1]; at 11.0 µM -2% | [1]; at 33.0 µM 10% | [1]; at 100.0 µM 58% | [2]; at 1.2 µM -2% | [2]; at 3.7 µM -2% | [2]; at 11.0 µM -3% | [2]; at 33.0 µM 2% | [2]; at 100.0 µM 50% | [3]; at 1.2 µM -1% | [3]; at 3.7 µM 0% | [3]; at 11.0 µM 2% | [3]; at 33.0 µM 2% | [3]; at 100.0 µM -5% | [4]; at 1.2 µM 0% | [4]; at 3.7 µM 2% | [4]; at 11.0 µM -4% | [4]; at 33.0 µM 8% | [5]; at 1.2 µM -3% | [5]; at 3.7 µM -1% | [5]; [17] -19% | [5]; at 11.0 µM -3% | [5]; at 33.0 µM 11% | [5]; [18] 22% | [5]; at 50.0 µM 15.4% | [5]; at 100.0 µM 56% | [6]; at 1.2 µM -1% | [6]; at 3.7 µM 0% | [6]; at 11.0 µM 1% | [6]; at 33.0 µM 28% | [7]; [17] -13% | [7]; [18] 21% | [7]; at 50.0 µM 36.1% | [8]; at 1.2 µM 4% | [8]; at 3.7 µM 1% | [8]; at 11.0 µM -7% | [8]; at 33.0 µM 17% | [8]; at 100.0 µM 66% | [9]; [17] 37% | [9]; [18] 21% | [10]; at 1.2 µM -3% | [10]; at 3.7 µM -1% | [10]; [17] -19% | [10]; at 11.0 µM -1% | [10]; at 33.0 µM 6% | [10]; [18] 5% | [10]; at 50.0 µM 18.4% | [10]; at 100.0 µM 59% | [11]; at 1.2 µM 0% | [11]; at 3.7 µM -2% | [11]; at 11.0 µM -4% | [11]; at 33.0 µM 1% | [11]; at 100.0 µM 61% | [12]; at 1.2 µM -1% | [12]; at 3.7 µM -1% | [12]; at 11.0 µM -2% | [12]; at 33.0 µM 10% | [13]; at 1.2 µM -1% | [13]; at 3.7 µM 0% | [13]; at 11.0 µM 0% | [13]; at 33.0 µM 11% | [13]; at 100.0 µM 61% | [14]; [17] -11% | [14]; [18] 50% | [14]; at 50.0 µM 60.6% | [15]; at 1.2 µM -1% | [15]; at 3.7 µM -2% | [15]; at 11.0 µM -2% | [15]; at 33.0 µM 8% | [15]; at 100.0 µM 59%

Fc1ccc(Nc2ccc3ccccc3c2)cc1
active: [1]; at 100.0 µM 78% | [5]; at 50.0 µM 91% | [5]; at 100.0 µM 89% | [16]; [18] 84% | [16]; at 50.0 µM 90.2% | [16]; at 100.0 µM 93% | [6]; at 100.0 µM 97% | [7]; [18] 86% | [7]; at 50.0 µM 91.2% | [9]; at 50.0 µM 92.1% | [10]; at 50.0 µM 92.8% | [10]; at 100.0 µM 88% | [11]; at 100.0 µM 91% | [12]; at 100.0 µM 90% | [13]; at 100.0 µM 95% | [14]; at 50.0 µM 93.5% | [15]; at 100.0 µM 91%
inactive: [1]; at 1.2 µM -1% | [1]; at 3.7 µM -2% | [1]; at 11.0 µM -3% | [1]; at 33.0 µM 17% | [2]; at 1.2 µM -1% | [2]; at 3.7 µM 0% | [2]; at 11.0 µM -2% | [2]; at 33.0 µM 21% | [2]; at 100.0 µM 41% | [3]; at 1.2 µM -3% | [3]; at 3.7 µM -3% | [3]; at 11.0 µM -1% | [3]; at 33.0 µM 4% | [3]; at 100.0 µM 7% | [5]; at 1.2 µM -6% | [5]; at 3.7 µM -48% | [5]; [17] -1% | [5]; at 11.0 µM 8% | [5]; at 33.0 µM 4% | [5]; [18] 64% | [16]; at 1.2 µM -1% | [16]; at 3.7 µM 0% | [16]; [17] -2% | [16]; at 11.0 µM -3% | [16]; at 33.0 µM 25% | [6]; at 1.2 µM -1% | [6]; at 3.7 µM 2% | [6]; at 11.0 µM 2% | [6]; at 33.0 µM 55% | [7]; [17] -4% | [8]; at 1.2 µM 2% | [8]; at 3.7 µM -2% | [8]; at 11.0 µM -1% | [8]; at 33.0 µM -11% | [8]; at 100.0 µM 44% | [9]; [17] -3% | [9]; [18] 67% | [10]; at 1.2 µM 0% | [10]; at 3.7 µM -7% | [10]; [17] 0% | [10]; at 11.0 µM -6% | [10]; at 33.0 µM -9% | [10]; [18] 12% | [11]; at 1.2 µM -1% | [11]; at 3.7 µM 8% | [11]; at 11.0 µM -1% | [11]; at 33.0 µM 44% | [12]; at 1.2 µM 0% | [12]; at 3.7 µM 0% | [12]; at 11.0 µM -2% | [12]; at 33.0 µM 44% | [13]; at 1.2 µM -2% | [13]; at 3.7 µM 0% | [13]; at 11.0 µM 2% | [13]; at 33.0 µM 63% | [14]; [17] -3% | [14]; [18] 69% | [15]; at 1.2 µM 0% | [15]; at 3.7 µM 1% | [15]; at 11.0 µM 0% | [15]; at 33.0 µM -1%

CC(C)S(=O)(=O)/C=C\S(=O)(=O)C(C)C
active: [1]; at 33.0 µM 75% | [1]; at 100.0 µM 97% | [2]; at 33.0 µM 87% | [2]; at 100.0 µM 98% | [4]; at 100.0 µM 96% | [5]; at 33.0 µM 83% | [5]; [18] 74% | [5]; at 100.0 µM 97%
inactive: [1]; at 1.2 µM -5% | [1]; at 3.7 µM -7% | [1]; at 11.0 µM 23% | [2]; at 1.2 µM 1% | [2]; at 3.7 µM 19% | [2]; at 11.0 µM 44% | [3]; at 1.2 µM -1% | [3]; at 3.7 µM -11% | [3]; at 11.0 µM 5% | [3]; at 33.0 µM 26% | [3]; at 100.0 µM 25% | [4]; at 1.2 µM 1% | [4]; at 3.7 µM -5% | [4]; at 11.0 µM 15% | [4]; at 33.0 µM 63% | [5]; at 1.2 µM -5% | [5]; at 3.7 µM -5% | [5]; [17] -138% | [5]; at 11.0 µM 14% | [5]; at 50.0 µM 64.8% | [16]; at 1.2 µM 1% | [16]; at 3.7 µM 2%
